Screening data as filed in PubChem.
HTT promoter inh: HTT promoter inhibition; HEK293 HTT promoter firefly luciferase reporter, 24 h; Potency, µM (doses to about 57.5 µM), inactives show top-dose activity change, negative = inhibition, usual class: inhibitors; hit rate 0.93% among 48,000; also: potency is read from the fitted curve at half-maximal effect; nearly all actives have a fitted effect of over 50% in size
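Quantitative HTS used concentration series of up to 57.5 uM final on HEK293 luciferase reporter cells, 24 h at 37 degrees C. Readout was Dual-Glo firefly luminescence.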
pS6 MEF inh: inhibitors of mTORC1 signaling in Tsc2-/- p53-/- MEF cells; Tsc2-/- p53-/- MEF, phospho-rpS6 immunofluorescence/PI, 24 h; Potency, µM (series often up to 38.3 µM), without a hit: top-dose activity change, negative = inhibition, actives largely listed as inhibitors; hit rate 0.78% among 44,000; AID 493208;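 also: potency is read from the fitted curve at half-maximal effect; plate controls were DMSO for no effect and rapamycin for full effect; nearly all actives have a fitted effect of over 50% in size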
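Compounds act on Tsc2-/-, p53-/- fibroblasts carrying an empty vector for 24 h before fixation and dual staining for phospho-S6 and DNA (propidium iodide). Values are percentages of cells above a rapamycin-defined pS6/PI threshold.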
S16 F2sN tox: cytotoxicity in S16 Pmp22-F2sN Schwann cells; S16 Pmp22-F2sN Schwann cells viability, CellTiter-Glo, 24 h; Potency, µM (series often up to 57.5 µM), for inactives: at the highest dose activity change, negative = cytotoxicity, usual class: cytotoxic; hit rate 0.48% among 43,000; also: potency is read from the fitted curve at half-maximal effect; % is scaled to controls: 0 for no effect and ±100 for the full control effect; nearly all actives have a fitted effect of over 65% in size
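S16 Pmp22-F2sN Schwann cells (500-1,000/well) in phenol-red-free DMEM with 10% FBS received 23 nL compound by pin tool for 24 h at 37 °C. Viability was then read as CellTiter-Glo luminescence after 15 min at room temperature.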
FH mod: Identification of activators of human fumarate hydratase by quantitative high-throughput screening. Potency, µM (highest dose often 79.9 µM), for the others: at the top dose activity change, negative = inhibition, most hits filed as inhibitors. hit rate 0.22% among 54,000. AID 1347055, 2019. FH coupled MDH/diaphorase resazurin fluorescence, 15 min; also: potency is read from the fitted curve at half-maximal effect; % is scaled to controls: 0 for no effect and ±100 for the full control effect; the screen sought activators but most active calls are inhibition curves; nearly all actives have a fitted effect of over 45% in size
PMP22 txn prim: PMP22 gene transcription modulation | hit rate 2% among 43,000 | Potency, µM (highest dose often 57.5 µM), for the others: at the top dose activity change, negative = inhibition, hits mostly inhibitors | S16 Pmp22-F2sN Schwann cells, FLuc/NLuc coincidence luminescence, 24 h | AID 1508649; active = clear falling dose curves in both reporters; inconclusive = both reporters move, but less clearly or upward; inactive = either reporter flat; the % is the NLuc reporter signal; also: potency is read from the fitted curve at half-maximal effect; % is scaled to controls: 0 for no effect and ±100 for the full control effect
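Reporter cells (S16 Pmp22-F2sN, 500–1,000 per well) exposed to compounds for 24 h, 37C, 5% CO2; lysis with FLuc read after 10 min, then Stop&Glo and NLuc read after 10 min.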
HTT-AS promoter: activators of huntingtin-antisense promoter activity; HEK293 HTT-AS promoter firefly luciferase reporter, 24 h; response scale: percent change from vehicle, -100% = no light; hit rate 0.24% among 48,000; Potency, µM (series often up to 57.5 µM), inactives show top-dose activity change, positive = activation, hits mostly activators; AID 1508624; also: potency is read from the fitted curve at half-maximal effect; nearly all actives have a fitted effect of over 55% in size
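HEK293 luciferase promoter-reporter cells (2,500/well) plated 24 h, then compounds added at up to 57.5 uM final for 24 h at 37 °C. Firefly luminescence by Dual-Glo, normalized to vehicle (0%) and zero RLU (-100%).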
NLuc sat counter: inhibits NanoLuc at saturating substrate, PMP22 counter-screen; shares compounds with PMP22 txn prim; Secreted NLuc enzyme (filtered S16 cell medium), Nano-Glo luminescence; hit rate 4% among 690; Potency, µM (highest dose often 57.5 µM), for the others: top-dose activity change, negative = inhibition, actives largely listed as inhibitors; also: potency is read from the fitted curve at half-maximal effect; % is scaled to controls: 0 for no effect and ±100 for the full control effect
NLuc Km ctr: NanoLuc inhibition at Km substrate, PMP22 artifact check | shares compounds with PMP22 txn prim | secreted NLuc enzyme, coelenterazine luminescence, Km conditions | Potency, µM (top dose mostly 57.5 µM), for the others: at the top dose activity change, negative = inhibition, usual class: inhibitors | hit rate 5% among 690; also: potency is read from the fitted curve at half-maximal effect; % is scaled to controls: 0 for no effect and ±100 for the full control effect
FLuc ctr PMP22: counter-screen for PMP22 expression modulators: firefly luciferase inhibition. shares compounds with PMP22 txn prim. purified P. pyralis FLuc, luminescence, 10 min. Potency, µM (titrated, usually from 57.5 µM), for inactives: top-dose activity, negative = inhibition, most hits filed as inhibitors. 690 tested, under 10 active. AID 1508640; also: % of control where 0% means no effect
Target sequence (P08659 whole entry, looked up): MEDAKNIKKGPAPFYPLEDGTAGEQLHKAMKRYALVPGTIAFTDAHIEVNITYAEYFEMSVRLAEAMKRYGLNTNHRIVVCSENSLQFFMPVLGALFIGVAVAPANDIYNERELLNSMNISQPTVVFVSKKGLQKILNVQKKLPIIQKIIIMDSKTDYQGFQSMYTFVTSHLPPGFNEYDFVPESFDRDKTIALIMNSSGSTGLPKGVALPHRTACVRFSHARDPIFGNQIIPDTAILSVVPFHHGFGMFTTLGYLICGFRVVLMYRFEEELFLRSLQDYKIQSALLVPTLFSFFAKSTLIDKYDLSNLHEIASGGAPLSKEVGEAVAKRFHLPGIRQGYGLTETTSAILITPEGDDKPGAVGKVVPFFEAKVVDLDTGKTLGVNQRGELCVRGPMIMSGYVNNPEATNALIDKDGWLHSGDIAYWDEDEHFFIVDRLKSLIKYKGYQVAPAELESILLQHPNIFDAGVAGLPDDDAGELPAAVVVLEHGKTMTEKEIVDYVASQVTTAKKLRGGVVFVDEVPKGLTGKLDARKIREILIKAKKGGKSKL
S16 F2sN tox cnf: confirmation of cytotoxicity in S16 Pmp22-F2sN Schwann cells (luciferase reporters placed in the Pmp22 gene); Potency, µM (doses to about 57.5 µM), inactives show top-dose activity change, negative = viability loss, hits mostly cytotoxic; S16 Schwann cells viability, CellTiter-Glo ATP luminescence, 24 h; hit rate 7% among 690; shares compounds with PMP22 txn prim; also: potency is read from the fitted curve at half-maximal effect; % is scaled to controls: 0 for no effect and ±100 for the full control effect
PMP22 txn cnf: PMP22 transcription modulation, confirmatory; S16 Schwann cells Pmp22-F2sN, dual luciferase, 24 h; shares compounds with PMP22 txn prim; hit rate 22% among 690; Potency, µM (doses to about 57.5 µM), inactives show at the highest dose activity change, negative = inhibition, most hits filed as inhibitors; active = clear falling dose curves in both reporters; inconclusive = both reporters move, but less clearly or upward; inactive = either reporter flat; the % is the FLuc reporter signal; also: potency is read from the fitted curve at half-maximal effect
PMP22 HiBiT cnf: confirmation of modulators of rat PMP22 protein expression; shares compounds with PMP22 txn prim; S16 Schwann cells Pmp22-HiBiT, luminescence, 48 h; Potency, µM (top dose mostly 27.9 µM), without a hit: at the highest dose activity change, negative = inhibition, usual class: inhibitors; 95 tested, under 10 active; AID 1508647
Target sequence (P25094 whole entry, looked up): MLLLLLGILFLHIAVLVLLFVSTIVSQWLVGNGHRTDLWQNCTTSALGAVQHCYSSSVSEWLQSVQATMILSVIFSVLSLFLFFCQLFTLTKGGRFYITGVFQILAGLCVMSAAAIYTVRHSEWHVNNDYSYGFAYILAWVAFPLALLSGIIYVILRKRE
An asterisk follows results filed as active; ? = inconclusive; . = not tested or not shown; [ ] = remark or other dose. Hits are enriched below; roughly 3.3% of the tested compounds scored in any of these assays. Unless noted, calls follow the shape of the dose curve; as a rule, active = well fitted curve in the direction sought with a large enough effect; inconclusive = small, poorly fitted or top-dose-only effect, or another doubt; inactive = no such curve, though single readings can be large; an effect the other way counts as inactive or inconclusive.

SMILES	HTT promoter inh	pS6 MEF inh	S16 F2sN tox	FH mod	PMP22 txn prim	HTT-AS promoter	NLuc sat counter	NLuc Km ctr	FLuc ctr PMP22	S16 F2sN tox cnf	PMP22 txn cnf	others
CCn1c(C(=O)NCc2ccc(OC)cc2)cc2sc(Cl)cc21	-26%	-6%	19%	-26%	4%	-28%	.	.	.	.	.
CCOc1ccccc1NC(=O)C1CCN(S(=O)(=O)c2c(C)noc2/C=C/c2ccco2)CC1	-16%	-14%	0%	-16%	9.5µM*	-24%	?	-4%	6%	9%	-15%
COc1ccc(OC)c(NC(=O)CSc2c3c(nc4ccccc24)CCCC3)c1	?	?	?	?	9.5µM*	-59%	?	?	4%	?	12µM*	PMP22 HiBiT cnf=?
CC(C)=C/C=C\[C@H](C)[C@H]1CC[C@]2(C)C[C@@H]3C(C)=CC(=O)C3/C(CO)=C\C[C@@H]12 (some centres undefined)	.	.	.	-1%[53.3 µM]	.	.	.	.	.	.	.
CC1=Nc2cc(C(=O)NCc3ccccc3Cl)ccc2Sc2c(C)ccc(C)c21	?	-17%	0%	-14%	10µM*	-41%	-16%	0%	-13%	7%	?
CCN(CC)C(=O)c1sc2c(c1C)c(=O)n(-c1ccccc1)c(=O)n2Cc1cc(=O)n2ccccc2n1	-3%	1%	-1%	-1%	12µM*	-2%	-4%	3%	0%	-5%	-27%
CCOc1ccc(-c2cn3c(n2)sc2cc(C(=O)NCCCN4CCCCCC4)ccc23)cc1	-4%	3%	?	?	?	6%	.	.	.	.	.
Cc1c(C(=O)N(C)C)sc2c1c(=O)n(-c1ccc(F)cc1)c(=O)n2Cc1cc(=O)n2ccccc2n1	-7%	-9%	0%	-25%	11%	-3%	.	.	.	.	.
Cc1ccc(NS(=O)(=O)c2cc(Br)cc3c2N(C(=O)C2CC2)CC3)cc1C	5.6µM*	-13%	?	-9%	8.9µM*	-62%	?	-7%	-1%	?	?
CCc1ccccc1Nc1cc(C(=O)NCCCN(C)C2CCCCC2)c2ccccc2n1	-21%	?	?	-1%	20µM*	-26%	-1%	2%	-4%	?	?
CC(=O)Nc1cccc(NC(=O)C(=O)NCCc2sc(-c3ccccc3)nc2C)c1	-22%	?	-5%	-18%	2.5µM*	-11%	-18%	?	-4%	0%	3.6µM*
COc1ccccc1CNC(=O)C1CCCN(c2nnc(-n3c(C)ccc3C)s2)C1 (centres undefined)	-16%	-1%	1%	-1%	?	-10%	-12%	-8%	1%	14%	-28%
C[C@]1(CO)CCC[C@]2(C)C3=C(CCC12)COC3 (some centres undefined)	.	.	.	5%	.	.	.	.	.	.	.
CCOc1ccccc1NC(=O)c1c(NC(=O)COc2ccc(Cl)cc2)sc2c1CCCCC2	-7%	10%	3%	-1%	-2%	-15%	.	.	.	.	.
c1ccc(Cn2c(-c3ccc(OCC(C4CCNCC4)n4c(-c5ccccc5)nc5ccccc54)cc3)nc3ccccc32)cc1 (centres undefined)	.	.	.	5%	.	.	.	.	.	.	.
O=C(CC1C(=O)N(c2ccccc2)C(=O)N1CCc1cccs1)Nc1ccc(Cl)cc1 (centres undefined)	?	2%	?	-8%	-15%	-18%	.	.	.	.	.
CCCN(CCC)CCCNC(=O)c1cc2c(=O)oc3ccc(C)cc3c2s1	-11%	-14%	?	-15%	?	-5%	-7%	-1%	-7%	?	?
CCC(C)(OC(C)=O)C(=O)O[C@H]1[C@H](OC(C)=O)[C@]2(CO)[C@H](O)[C@H](O)[C@]3(C)C(=CCC4[C@@]5(C)CC[C@H](O[C@@H]6O[C@H](C(=O)O)[C@@H](O)[C@H](O[C@@H]7OC[C@H](O)[C@H](O[C@@H]8OC[C@H](O)[C@H](O)[C@H]8O)[C@H]7O)[C@H]6O[C@@H]6O[C@H](CO)[C@@H](O)[C@H](O)[C@H]6O)C(C)(C)C5CC[C@]43C)[C@@H]2CC1(C)C (some centres undefined)	.	.	.	1%[13.5 µM]	.	.	.	.	.	.	.
CC1=C2C(=O)C=C(CO[C@@H]3O[C@H](CO)[C@@H](O)[C@H](O)[C@H]3O)[C@@H]2[C@H]2OC(=O)[C@H](C)[C@@H]2[C@@H](O)C1	.	.	.	-1%[53.3 µM]	.	.	.	.	.	.	.
Cc1ccc2nc3c(c(Nc4ccc(C)c(C)c4)c2c1)CCC3	?	-10%	?	-10%	19µM*	-47%	-13%	-15%	-6%	6%	?
Cc1cccc(N2CCN(C(=O)C3CCCN(S(=O)(=O)c4ccc5c(c4)oc(=O)n5C)C3)CC2)c1C (centres undefined)	5µM*	-5%	-20%	-16%	11µM*	-45%	-13%	-2%	-6%	-24%	?	PMP22 HiBiT cnf=?
COc1ccc(OC)c(Nc2c3c(nc4ccccc24)CCC3)c1	?	5.2µM*	?	-7%	8.4µM*	-40%	-13%	-5%	0%	-4%	1.5µM*
